Records with an inconclusive call do not appear. Activity calls are given as the source filed them. Calls come from the whole dose curve; as a rule, active = well fitted curve in the direction sought with a large enough effect; inconclusive = small, poorly fitted or top-dose-only effect, or another doubt; inactive = no such curve, though single readings can be large; an effect the other way counts as inactive or inconclusive.
Key:
[1] = P-glycoprotein substrates identified in KB-8-5-11 adenocarcinoma cell line, qHTS therapeutic library screen (AID 1346987); settings: outcome: dose series up to 44.5 µM; note: series mostly up to about 44 µM; nearly all actives have a fitted effect of over 65% in size
Outline: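 Compounds are pinned in dose-response onto KB-8-5-11 cells (500 cells/well, colchicine-free medium) and left 72 h at 37 degree C. CellTiter-Glo luminescence then yields AC50 values.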

[2] = NS1 protein of Zika virus - qHTS assay to identify small molecule inhibitors in human HEK 293 cells (AID 1347053); note: series mostly up to about 46 µM; nearly all actives have a fitted effect of over 55% in size
Outline: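 Compound-treated (1 h pre-infection) HEK 293 cells infected with ZIKV MR766, MOI = 0.5; after 24 h at 37 C, NS1 read by TR-FRET; data normalized to uninfected and infected controls.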

[3] = qHTS of pediatric cancer cell lines to identify multiple opportunities for drug repurposing: Primary screen for TC32 cells (AID 1347089); note: nearly all actives have a fitted effect of over 60% in size
Outline: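 Luminescent ATP read-out (CellTiter-Glo) of metabolically active TC32 cells after 48 h exposure. Concentration-response curves came from 11-point (MIPE, 0.78 nM–46 µM) or 8-point (NPC, 0.59 nM–46 µM) primary titrations; follow-up used 11 points.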

[4] = qHTS of pediatric cancer cell lines to identify multiple opportunities for drug repurposing: Primary screen for DAOY cells (AID 1347090); note: series mostly up to about 46 µM; nearly all actives have a fitted effect of over 55% in size
Outline: (§1)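 Cell viability, CellTiter-Glo luminescence; 500-1,000 cells/well, 8- or 11-point titration, 48 h compound exposure at 37 degrees C, 5% CO2. Controls: DMSO neutral, bortezomib 2.3 µM final as positive.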

[5] = qHTS of pediatric cancer cell lines to identify multiple opportunities for drug repurposing: Primary screen for SJ-GBM2 cells (AID 1347091)
Outline: as §1

[6] = qHTS of pediatric cancer cell lines to identify multiple opportunities for drug repurposing: Primary screen for SK-N-MC cells (AID 1347093); note: series mostly up to about 46 µM
Outline: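 Metabolically active cells were quantified by ATP-dependent luminescence (CellTiter-Glo, 15 min at room temperature) following 48 h treatment. Cells had been plated at 500-1,000 per well and settled for 5 h beforehand.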

[7] = qHTS of pediatric cancer cell lines to identify multiple opportunities for drug repurposing: Primary screen for BT-37 cells (AID 1347094); note: series mostly up to about 57 µM
Outline: (§2)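 Readout: CellTiter-Glo luminescence, 48 h treatment. Controls DMSO (neutral) and bortezomib 2.3 µM final (positive). Potency and efficacy taken from primary-screen concentration-response curves.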

[8] = qHTS of pediatric cancer cell lines to identify multiple opportunities for drug repurposing: Primary screen for NB-EBc1 cells (AID 1347095)
Outline: as §2

[9] = qHTS of pediatric cancer cell lines to identify multiple opportunities for drug repurposing: Primary screen for U-2 OS cells (AID 1347096); note: nearly all actives have a fitted effect of over 50% in size
Outline: (§3)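 Cells (500-1,000/well) rested 5 h, then received compounds for 48 h; metabolically active cells were measured by CellTiter-Glo luminescence. Final concentrations spanned up to 46 µM (MIPE, 11-point) or 0.59 nM-46 µM (NPC, 8-point) in primary screens, 11-point in follow-ups.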

[10] = qHTS of pediatric cancer cell lines to identify multiple opportunities for drug repurposing: Primary screen for Saos-2 cells (AID 1347097); note: nearly all actives have a fitted effect of over 40% in size
Outline: as §2

[11] = qHTS of pediatric cancer cell lines to identify multiple opportunities for drug repurposing: Primary screen for NB1643 cells (AID 1347099); note: nearly all actives have a fitted effect of over 50% in size
Outline: as §2

[12] = qHTS of pediatric cancer cell lines to identify multiple opportunities for drug repurposing: Primary screen for LAN-5 cells (AID 1347100)
Outline: as §3

[13] = qHTS of pediatric cancer cell lines to identify multiple opportunities for drug repurposing: Primary screen for BT-12 cells (AID 1347101); note: nearly all actives have a fitted effect of over 25% in size
Outline: as §3

[14] = qHTS of pediatric cancer cell lines to identify multiple opportunities for drug repurposing: Primary screen for Rh18 cells (AID 1347102); note: nearly all actives have a fitted effect of over 65% in size
Outline: as §3

[15] = qHTS of pediatric cancer cell lines to identify multiple opportunities for drug repurposing: Primary screen for OHS-50 cells (AID 1347103); note: nearly all actives have a fitted effect of over 40% in size
Outline: as §3

[16] = qHTS of pediatric cancer cell lines to identify multiple opportunities for drug repurposing: Primary screen for RD cells (AID 1347104); note: nearly all actives have a fitted effect of over 55% in size
Outline: as §2

[17] = qHTS of pediatric cancer cell lines to identify multiple opportunities for drug repurposing: Primary screen for MG 63 (6-TG R) cells (AID 1347105); note: nearly all actives have a fitted effect of over 50% in size
Outline: as §2

[18] = qHTS of pediatric cancer cell lines to identify multiple opportunities for drug repurposing: Primary screen for SK-N-SH cells (AID 1347098); note: nearly all actives have a fitted effect of over 65% in size
Outline: as §3

[19] = qHTS of pediatric cancer cell lines to identify multiple opportunities for drug repurposing: Primary screen for A673 cells (AID 1347092); note: nearly all actives have a fitted effect of over 45% in size
Outline: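 Cell viability of A673 measured by CellTiter-Glo ATP luminescence after 48 hours compound exposure. Dilution series spanned 0.78 nM to 46 µM (MIPE, 11-point) or 0.59 nM to 46 µM (NPC, 8-point); bortezomib 2.3 uM positive control.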

Measured: Potency

Cn1c([N+](=O)[O-])cnc1COC(N)=O
not listed: [18] | [19]
inactive: all other assays above

CN/C(=C\[N+](=O)[O-])NCCSCc1csc(CN(C)C)n1
not listed: [18] | [19]
inactive: all other assays above

O=C(O)CCCCC1CCSS1 (stereo not given)
not listed: [13] | [19]
inactive: all other assays above

CCOC(N)=O
not listed: [19]
inactive: all other assays above

O=C(O)Cn1c(C(=O)Nc2nc(-c3ccccc3Cl)cs2)cc2ccccc21
not listed: [6] | [14]
inactive: all other assays above

CC(=O)Nc1ccccc1
not listed: [13] | [15] | [19]
inactive: all other assays above

Cc1cccc(Nc2ccccc2C(=O)O)c1C
not listed: [6] | [10]
inactive: all other assays above

CN(C(=O)c1c(O)c2ccccc2n(C)c1=O)c1ccccc1
not listed: [14] | [19]
inactive: all other assays above

CCCCCCCC(=O)OCC(O)CO (stereo not given)
not listed: [15] | [19]
inactive: all other assays above

Cc1cc(-n2nc3ccc(Cl)cc3n2)c(O)c(C(C)(C)C)c1
not listed: [18] | [19]
inactive: all other assays above

COc1ccc(NS(=O)(=O)c2ccc(N)cc2)nn1
not listed: [6] | [15]
inactive: all other assays above

Nc1ccc(S(=O)(=O)c2ccc(N)cc2)cc1
not listed: [4]
inactive: all other assays above

NS(=O)(=O)c1ccc(C(=O)O)cc1
not listed: [10] | [11] | [19]
inactive: all other assays above

CC(C)(C)C(=O)OCOC(=O)[C@@H]1N2C(=O)[C@@H](NC(=O)[C@H](N)c3ccccc3)[C@H]2SC1(C)C
not listed: [13] | [18] | [19]
inactive: all other assays above

NCC1CCC(C(=O)Oc2ccc(CCC(=O)O)cc2)CC1 (stereo not given)
not listed: [5] | [8] | [13]
inactive: all other assays above

CC(=O)NS(=O)(=O)c1ccc(N)cc1
not listed: [4] | [11]
inactive: all other assays above
